In experiment [1] the target is T1, Serine/threonine-protein kinase Nek9 (Homo sapiens) (UniProt Q8TD19).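 Note: each value is a mean percent inhibition of NEK9.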
T1 sequence (whole entry): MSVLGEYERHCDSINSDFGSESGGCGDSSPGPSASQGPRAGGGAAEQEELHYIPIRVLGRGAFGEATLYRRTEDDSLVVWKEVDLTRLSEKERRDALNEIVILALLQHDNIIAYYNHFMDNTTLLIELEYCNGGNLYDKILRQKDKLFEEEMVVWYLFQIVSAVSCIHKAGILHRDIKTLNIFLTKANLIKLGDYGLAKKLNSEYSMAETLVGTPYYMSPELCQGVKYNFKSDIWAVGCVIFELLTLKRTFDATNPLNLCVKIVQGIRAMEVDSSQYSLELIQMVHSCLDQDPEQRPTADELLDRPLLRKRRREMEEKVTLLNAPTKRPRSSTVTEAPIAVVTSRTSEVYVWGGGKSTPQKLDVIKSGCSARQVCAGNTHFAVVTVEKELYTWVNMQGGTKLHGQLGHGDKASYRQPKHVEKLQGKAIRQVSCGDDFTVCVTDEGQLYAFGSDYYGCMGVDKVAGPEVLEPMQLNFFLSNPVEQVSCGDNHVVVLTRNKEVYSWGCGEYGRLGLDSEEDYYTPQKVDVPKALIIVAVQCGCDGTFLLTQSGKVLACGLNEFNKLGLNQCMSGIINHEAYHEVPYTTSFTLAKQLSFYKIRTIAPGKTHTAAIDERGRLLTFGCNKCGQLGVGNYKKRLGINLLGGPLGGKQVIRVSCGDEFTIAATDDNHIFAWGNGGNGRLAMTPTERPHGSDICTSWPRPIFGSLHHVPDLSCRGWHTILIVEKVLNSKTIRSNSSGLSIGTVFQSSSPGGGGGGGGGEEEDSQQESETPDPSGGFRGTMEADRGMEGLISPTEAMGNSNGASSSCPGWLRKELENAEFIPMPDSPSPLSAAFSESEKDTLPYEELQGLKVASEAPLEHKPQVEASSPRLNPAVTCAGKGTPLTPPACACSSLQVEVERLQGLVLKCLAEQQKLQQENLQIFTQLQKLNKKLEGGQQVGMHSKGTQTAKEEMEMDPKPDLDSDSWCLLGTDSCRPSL
Conditions: at 1 µM.

Experiment [2] concerns the target Serine/threonine-protein kinase PLK1 (Homo sapiens) (UniProt P53350). The settings on record: at 0.1 µM.
For experiment [3] the target is unchanged. The settings on record: at 1 µM.
Experiment [4] deals with T2, Dual specificity protein kinase TTK (Homo sapiens) (UniProt P33981).
T2 sequence (whole entry): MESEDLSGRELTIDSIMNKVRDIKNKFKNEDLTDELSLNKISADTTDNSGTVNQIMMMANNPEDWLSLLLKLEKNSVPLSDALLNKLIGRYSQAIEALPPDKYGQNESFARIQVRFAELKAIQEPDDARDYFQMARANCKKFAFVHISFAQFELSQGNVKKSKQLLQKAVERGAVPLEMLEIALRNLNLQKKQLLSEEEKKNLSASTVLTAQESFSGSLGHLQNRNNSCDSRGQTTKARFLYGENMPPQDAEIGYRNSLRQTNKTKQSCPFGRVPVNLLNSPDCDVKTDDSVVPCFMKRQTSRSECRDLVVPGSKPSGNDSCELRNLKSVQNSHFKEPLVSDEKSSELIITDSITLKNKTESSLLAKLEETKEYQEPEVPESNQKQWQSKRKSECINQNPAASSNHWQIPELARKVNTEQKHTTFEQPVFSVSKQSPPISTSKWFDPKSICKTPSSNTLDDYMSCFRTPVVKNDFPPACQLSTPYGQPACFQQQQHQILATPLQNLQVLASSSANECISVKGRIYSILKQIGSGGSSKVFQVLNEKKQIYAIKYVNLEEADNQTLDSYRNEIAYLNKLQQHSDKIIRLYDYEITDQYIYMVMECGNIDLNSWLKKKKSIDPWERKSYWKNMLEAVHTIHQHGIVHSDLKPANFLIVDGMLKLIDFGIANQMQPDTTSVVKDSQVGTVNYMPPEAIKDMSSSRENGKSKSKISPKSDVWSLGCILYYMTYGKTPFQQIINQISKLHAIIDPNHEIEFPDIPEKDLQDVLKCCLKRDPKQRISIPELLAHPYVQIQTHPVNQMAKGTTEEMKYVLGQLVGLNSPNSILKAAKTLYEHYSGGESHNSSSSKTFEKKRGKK
Conditions: at 0.1 µM.

Experiment [5] concerns T3, Receptor-type tyrosine-protein kinase FLT3 (Homo sapiens), P36888 [D835Y].
T3 sequence (whole entry): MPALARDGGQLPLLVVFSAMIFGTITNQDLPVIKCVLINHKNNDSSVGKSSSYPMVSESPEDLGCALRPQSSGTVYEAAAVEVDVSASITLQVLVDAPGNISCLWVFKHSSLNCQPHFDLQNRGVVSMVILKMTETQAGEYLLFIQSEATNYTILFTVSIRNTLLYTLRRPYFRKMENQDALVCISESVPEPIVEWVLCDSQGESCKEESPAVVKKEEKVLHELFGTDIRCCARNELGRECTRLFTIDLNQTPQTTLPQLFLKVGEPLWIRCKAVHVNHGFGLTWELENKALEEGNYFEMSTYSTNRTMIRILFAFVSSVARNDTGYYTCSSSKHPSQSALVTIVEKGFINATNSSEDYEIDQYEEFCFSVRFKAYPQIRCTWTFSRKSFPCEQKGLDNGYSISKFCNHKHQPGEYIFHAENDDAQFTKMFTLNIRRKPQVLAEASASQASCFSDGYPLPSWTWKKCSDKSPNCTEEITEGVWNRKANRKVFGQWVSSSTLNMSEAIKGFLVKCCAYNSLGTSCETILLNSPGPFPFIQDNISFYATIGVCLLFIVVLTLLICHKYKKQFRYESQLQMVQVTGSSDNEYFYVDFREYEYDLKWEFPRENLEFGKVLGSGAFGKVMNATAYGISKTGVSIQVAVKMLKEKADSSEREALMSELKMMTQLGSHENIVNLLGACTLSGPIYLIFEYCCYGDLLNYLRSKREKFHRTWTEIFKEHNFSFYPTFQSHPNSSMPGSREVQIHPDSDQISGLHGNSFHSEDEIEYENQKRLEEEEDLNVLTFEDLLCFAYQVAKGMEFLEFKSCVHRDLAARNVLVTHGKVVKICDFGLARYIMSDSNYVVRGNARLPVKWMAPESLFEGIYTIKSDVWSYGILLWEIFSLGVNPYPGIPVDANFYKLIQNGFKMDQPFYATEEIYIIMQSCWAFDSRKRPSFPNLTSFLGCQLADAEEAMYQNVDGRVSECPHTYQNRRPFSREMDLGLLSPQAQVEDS
The settings on record: at 1 µM.

The target in experiment [6] is Vascular endothelial growth factor receptor 3 (Homo sapiens) (UniProt P35916). Conditions: at 0.1 µM.
Vascular endothelial growth factor receptor 3 (Homo sapiens), sequence (P35916 whole entry): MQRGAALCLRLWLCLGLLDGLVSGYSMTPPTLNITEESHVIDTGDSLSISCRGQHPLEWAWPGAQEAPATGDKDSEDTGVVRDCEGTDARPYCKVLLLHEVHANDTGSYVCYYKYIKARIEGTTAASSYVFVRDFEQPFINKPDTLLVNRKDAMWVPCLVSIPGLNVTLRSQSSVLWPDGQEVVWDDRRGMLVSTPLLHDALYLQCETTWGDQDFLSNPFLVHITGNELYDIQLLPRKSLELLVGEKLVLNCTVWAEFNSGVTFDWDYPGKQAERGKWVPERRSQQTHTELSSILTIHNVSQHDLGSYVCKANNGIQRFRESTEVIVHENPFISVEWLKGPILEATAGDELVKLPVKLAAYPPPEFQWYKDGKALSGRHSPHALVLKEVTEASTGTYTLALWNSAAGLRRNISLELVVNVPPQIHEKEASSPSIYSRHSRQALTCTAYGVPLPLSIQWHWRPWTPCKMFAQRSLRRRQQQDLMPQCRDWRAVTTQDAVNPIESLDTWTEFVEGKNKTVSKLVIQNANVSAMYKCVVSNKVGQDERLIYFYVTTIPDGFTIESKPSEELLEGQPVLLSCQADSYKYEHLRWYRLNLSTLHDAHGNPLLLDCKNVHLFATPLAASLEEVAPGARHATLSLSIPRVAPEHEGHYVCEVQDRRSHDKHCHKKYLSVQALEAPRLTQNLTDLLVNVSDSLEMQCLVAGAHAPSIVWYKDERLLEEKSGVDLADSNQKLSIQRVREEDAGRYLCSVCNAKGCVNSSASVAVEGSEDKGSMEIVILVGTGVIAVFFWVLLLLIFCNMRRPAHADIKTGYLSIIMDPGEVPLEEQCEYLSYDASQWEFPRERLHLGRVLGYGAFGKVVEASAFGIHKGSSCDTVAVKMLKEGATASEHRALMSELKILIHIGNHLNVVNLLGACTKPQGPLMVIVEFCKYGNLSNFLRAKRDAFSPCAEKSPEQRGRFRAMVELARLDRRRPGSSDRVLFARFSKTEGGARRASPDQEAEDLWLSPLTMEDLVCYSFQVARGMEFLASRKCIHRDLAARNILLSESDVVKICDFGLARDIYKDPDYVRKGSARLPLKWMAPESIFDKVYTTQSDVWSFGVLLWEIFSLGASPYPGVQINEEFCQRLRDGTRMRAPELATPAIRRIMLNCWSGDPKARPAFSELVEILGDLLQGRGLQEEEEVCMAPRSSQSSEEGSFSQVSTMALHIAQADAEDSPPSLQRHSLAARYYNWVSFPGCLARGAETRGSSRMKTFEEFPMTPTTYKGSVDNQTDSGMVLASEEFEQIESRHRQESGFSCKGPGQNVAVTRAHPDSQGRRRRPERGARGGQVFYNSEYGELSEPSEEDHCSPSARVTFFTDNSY
For experiment [7] the target is unchanged. The settings on record: at 1 µM.
Experiment [8] concerns the target Macrophage colony-stimulating factor 1 receptor (Homo sapiens) (UniProt P07333). Conditions: at 0.1 µM.
Experiment [9] has the same target. Conditions: at 1 µM.
Experiment [10] concerns the target Tyrosine-protein kinase Fyn (Homo sapiens) (UniProt P06241). The settings on record: at 0.1 µM.

In general, inhibition refers to the drop in the measured response relative to a control, in per cent.

Several values for one entry are separate records, joined by “and”; a condition that tells them apart may be missing. Identical values can stand only once.

Serine/threonine-protein kinase PLK1 (Homo sapiens), sequence (P53350 whole entry): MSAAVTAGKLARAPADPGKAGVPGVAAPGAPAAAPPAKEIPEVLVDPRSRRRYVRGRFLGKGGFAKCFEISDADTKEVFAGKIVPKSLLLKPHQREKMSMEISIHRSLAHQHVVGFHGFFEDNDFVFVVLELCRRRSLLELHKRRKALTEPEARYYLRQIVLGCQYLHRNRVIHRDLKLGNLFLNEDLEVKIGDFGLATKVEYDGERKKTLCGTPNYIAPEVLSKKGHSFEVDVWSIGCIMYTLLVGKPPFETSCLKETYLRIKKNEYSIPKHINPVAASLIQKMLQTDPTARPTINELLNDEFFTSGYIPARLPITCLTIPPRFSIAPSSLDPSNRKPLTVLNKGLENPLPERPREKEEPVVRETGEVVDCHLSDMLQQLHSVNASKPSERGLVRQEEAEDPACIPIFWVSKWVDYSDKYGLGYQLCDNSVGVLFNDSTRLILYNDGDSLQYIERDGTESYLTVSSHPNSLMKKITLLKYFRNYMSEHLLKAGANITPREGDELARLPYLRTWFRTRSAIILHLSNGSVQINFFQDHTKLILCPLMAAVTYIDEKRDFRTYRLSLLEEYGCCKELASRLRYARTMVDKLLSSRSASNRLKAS
Tyrosine-protein kinase Fyn (Homo sapiens), sequence (P06241 2-537 limits assumed): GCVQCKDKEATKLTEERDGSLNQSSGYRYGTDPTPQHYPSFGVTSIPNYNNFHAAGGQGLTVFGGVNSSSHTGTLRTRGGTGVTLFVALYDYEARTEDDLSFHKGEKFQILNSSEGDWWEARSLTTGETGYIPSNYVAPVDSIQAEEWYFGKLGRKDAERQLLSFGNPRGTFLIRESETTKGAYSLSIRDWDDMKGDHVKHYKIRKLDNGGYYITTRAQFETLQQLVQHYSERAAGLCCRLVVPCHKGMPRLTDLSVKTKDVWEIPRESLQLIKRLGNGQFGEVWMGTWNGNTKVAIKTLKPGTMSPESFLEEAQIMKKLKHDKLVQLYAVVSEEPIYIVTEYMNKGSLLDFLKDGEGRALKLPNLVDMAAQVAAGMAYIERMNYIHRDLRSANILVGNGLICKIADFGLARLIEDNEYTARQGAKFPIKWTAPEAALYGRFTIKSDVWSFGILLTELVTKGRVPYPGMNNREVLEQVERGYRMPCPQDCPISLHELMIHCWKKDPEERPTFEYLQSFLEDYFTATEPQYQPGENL
Macrophage colony-stimulating factor 1 receptor (Homo sapiens), sequence (P07333 whole entry): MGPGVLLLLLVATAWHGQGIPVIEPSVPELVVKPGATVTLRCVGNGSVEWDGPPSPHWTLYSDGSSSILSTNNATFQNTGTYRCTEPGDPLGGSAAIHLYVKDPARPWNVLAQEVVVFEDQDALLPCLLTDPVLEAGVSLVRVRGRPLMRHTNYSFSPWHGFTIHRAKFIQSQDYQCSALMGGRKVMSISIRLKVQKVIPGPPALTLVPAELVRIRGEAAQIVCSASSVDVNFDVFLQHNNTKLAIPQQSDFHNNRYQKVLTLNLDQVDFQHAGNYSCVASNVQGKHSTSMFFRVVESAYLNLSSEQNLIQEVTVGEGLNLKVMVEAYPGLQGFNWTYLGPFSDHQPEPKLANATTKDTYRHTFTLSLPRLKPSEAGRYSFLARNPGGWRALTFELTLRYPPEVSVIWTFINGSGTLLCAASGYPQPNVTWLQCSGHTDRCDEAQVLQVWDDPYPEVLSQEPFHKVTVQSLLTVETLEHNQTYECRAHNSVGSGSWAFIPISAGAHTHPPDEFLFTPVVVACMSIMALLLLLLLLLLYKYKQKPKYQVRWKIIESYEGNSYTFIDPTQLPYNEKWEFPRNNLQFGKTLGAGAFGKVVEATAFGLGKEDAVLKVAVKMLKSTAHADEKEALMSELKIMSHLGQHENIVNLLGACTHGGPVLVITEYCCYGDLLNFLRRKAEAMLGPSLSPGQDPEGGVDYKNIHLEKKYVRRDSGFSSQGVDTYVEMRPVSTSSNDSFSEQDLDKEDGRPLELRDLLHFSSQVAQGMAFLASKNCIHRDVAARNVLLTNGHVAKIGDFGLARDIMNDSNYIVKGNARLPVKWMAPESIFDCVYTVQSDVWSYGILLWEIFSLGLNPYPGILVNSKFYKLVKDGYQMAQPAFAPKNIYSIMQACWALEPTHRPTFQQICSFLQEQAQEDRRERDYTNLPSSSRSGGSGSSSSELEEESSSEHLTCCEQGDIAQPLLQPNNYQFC

In the case of `COc1cc(N2CCN(C(C)C)CC2)ccc1Nc1nc(Nc2cccc(F)c2C(=O)O)c2cc[nH]c2n1`, the inhibition in [1] is 4.56%; in [2], 6.28%; in experiment [3], 29.6%; in experiment [4], 62.3%; in [5] it was 12.6%; in [6], 2.54%. In addition, the inhibition in experiment [7] was -0.47%; in [8], 2.82%; in experiment [9] it was 2.24%; in experiment [10], -0.12%.
For `NS(=O)(=O)c1ccc(N/N=C2\C(=O)Nc3ccc(C(=O)NCc4ccncc4)cc32)cc1`, the inhibition in experiment [1] is 9.05%; in experiment [2], 3.77%; in [3], 2.52%; in experiment [4], 37.6%; in experiment [5], 34.3%; in experiment [6], 16.7%. The inhibition in experiment [7] was 48.7%; in experiment [8] it was 3.12%; in experiment [9] it was 8.74%; in experiment [10] it was 9.13%.
In the case of `O=C(O[C@H]1CN[C@H](C#Cc2cc3ncnc(Nc4ccc5c(ccn5Cc5cc(F)ccc5F)c4)c3s2)C1)N1CCOCC1`, the inhibition in experiment [1] is 12.3%; in [2] it was 4.51%; in experiment [3] it was 10.8%; in experiment [4] it was 11%; in experiment [5], -1.27%; in experiment [6], 4.34%. Besides, the inhibition is 4.77% in [7], 2.09% in [8], 15.5% in experiment [9] and 4.48% in experiment [10].
With `NS(=O)(=O)c1ccc(N/N=C2\C(=O)Nc3cccc(CCc4ccncc4)c32)cc1`, the inhibition was -6.07% in experiment [1]; -0.07% in experiment [2]; 1.59% in experiment [3]; 20.8% in experiment [4]; 64% in [5]; 30.1% in [6]. The inhibition turned out to be 47.9% in experiment [7], 39.9% in experiment [8], 46.2% in [9] and 2.64% in experiment [10].
For `CN1CCN(Cc2ccc(-c3cc4ncnc(Nc5ccc(OCc6cccc(F)c6)c(Cl)c5)c4s3)o2)CC1`, the inhibition was 5.83% and 18% in experiment [1]; 3.39% and 1.18% in [2]; 2.38% and 4.14% in [3]; 6.58% and 12.2% in [4]; -2.05% and 1.99% in experiment [5]; 2.97% and 4.96% in [6]. Further, the inhibition in experiment [7] is 3.14% and 8.22%; in experiment [8], 3.64% and 7.74%; in experiment [9], 27.9% and 35.8%; in experiment [10] it was 2.24% and 2.04%.
As to `CCS(=O)(=O)c1ccc(OC)c(Nc2ncc(-c3cccc(F)c3)o2)c1`, the inhibition in experiment [1] came out at 16.1%; in [2], 7.8%; in experiment [3] it was 9.98%; in experiment [4], 10.5%; in experiment [5], 60.3%; in experiment [6], 36.4%. For the same compound, the inhibition in [7] turned out to be 86.8%; in [8], 33.7%; in experiment [9], 66.7%; in experiment [10], 30.1%.
For the compound `CC(C)c1ccc(-c2cc(-c3c[nH]nc3-c3ccccn3)ccn2)cc1`, the inhibition in [1] was 2.93%; in experiment [2], 0.48%; in [3] it was 0.41%; in [4] it was 2.65%; in [5], 1.71%; in experiment [6], 1.37%. Besides, the inhibition in experiment [7] was determined as 5.15%; in experiment [8], 0.03%; in [9], 3.63%; in experiment [10], 1.14%.
In the case of `CCn1c(-c2nonc2N)nc2cncc(C(=O)NCCNC)c21`, the inhibition in experiment [1] was 11.9%; in experiment [2] it was 6.23%; in [3], 5.87%; in [4] it was 9.43%; in experiment [5], 3.12%; in experiment [6], 1.03%. The inhibition in experiment [7] is 3.05%; in [8], -0.11%; in experiment [9], 3.41%; in [10] it was 2.35%.

For the origin of these results see ChEMBL document CHEMBL1961873, “Compounds: GSK PKIS; Assays: Nanosyn kinase panel” (2012).
